Assay results taken from PubChem BioAssay AID641 (Vanderbilt High Throughput Screening Facility, 2007).
In all, about 58,000 compounds went through this assay and about 3,400 (5.9%) were called active.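 How the source made its calls: active means luminescence count or its row- and column-corrected plate score outside the 99.7% band of the plate's sample wells, on either side; inactive means the rest.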 Only a selection was taken, and actives are over-represented in it overall.

Target: D(1A) dopamine receptor (Homo sapiens) (UniProt P21728)
Experiment: D1 CRE-luciferase signal change, two-sided – cell-based, HEK293 D1, dopamine EC30, D1 allosteric modulator project, primary screen (AID 641)
Conditions: dopamine EC30 potentiation, at 10 µM, actives deviate in either direction

Sequence of D(1A) dopamine receptor (Homo sapiens) (P21728 whole entry, looked up): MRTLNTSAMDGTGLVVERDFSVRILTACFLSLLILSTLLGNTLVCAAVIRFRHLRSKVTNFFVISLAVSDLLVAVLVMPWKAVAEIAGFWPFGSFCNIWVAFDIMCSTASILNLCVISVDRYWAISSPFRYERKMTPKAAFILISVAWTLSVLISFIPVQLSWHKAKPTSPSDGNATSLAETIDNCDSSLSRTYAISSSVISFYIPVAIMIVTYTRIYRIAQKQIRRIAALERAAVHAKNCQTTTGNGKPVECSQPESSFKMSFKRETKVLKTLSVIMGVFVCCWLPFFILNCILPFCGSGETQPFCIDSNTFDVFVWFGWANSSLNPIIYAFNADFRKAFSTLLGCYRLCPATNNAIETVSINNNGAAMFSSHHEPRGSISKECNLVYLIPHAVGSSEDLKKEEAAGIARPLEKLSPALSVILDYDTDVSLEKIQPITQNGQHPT

B-score, active:
Cc1nc(-c2ccc(NC(=O)c3cccs3)cc2)cs1 -5.86
O=C(Nc1cccnc1)c1noc2c1CCCCC2 -2.9
COC(=O)c1ccc(OC(=O)c2nn(C)cc2Cl)c(OC)c1 -3.71
COc1ccccc1NC1=NC2(CCCC2)N=C(N)N1 -3.14
c1c2c(cc3sc(N4CCCCC4)nc13)OCCO2 -4.94
O=c1cc(-c2ccccc2)nc(N2CCCCC2)[nH]1 4.97
C#CCNc1nc(C(C)C)nc2c1nnn2Cc1ccccc1F 8.02
CCCCc1c(O)nc2n(c1=O)CCS2 3.41
c1ccc(-c2noc(-c3cccs3)n2)nc1 -6.15
CCOc1ccc(Nc2oc(Cc3ccccc3)nc2C#N)cc1 3.11
COc1ccc(S(=O)(=O)N(C)CC(=O)Nc2ccc3c(c2)OCCO3)cc1OC 3.86
CCOC(=O)c1cc2n(c1C)-c1ccccc1C2=O 4.61
COc1ccc(CCN(C)C(=O)C2CCCN(Cc3ccc(OC)c(OC)c3)C2)cc1OC (stereo not given) 5.3
CCNc1nc(NCC)nc(N(C)n2cnnc2)n1 6.74
COc1nc(NCc2ccc(Cl)cc2)nc(OC)n1 6.81
Cc1ccc(C(c2sc3nc(C)nn3c2O)N2CCN(c3ccccc3)CC2)cc1 (stereo not given) -3.44
COc1ccc(OC)c(C(c2nnnn2C(C)(C)C)N2CCc3ccccc3C2)c1 (stereo not given) -4.02
O=C(NCc1ccco1)c1cnn2c(C(F)(F)F)cc(-c3ccco3)nc12 4.37

B-score, inactive:
CC12CN3CC(C)(CN(C1)C3c1ccc(Cl)cc1Cl)C2=O (stereo not given) -0.693
Cc1ccc(C2c3c(oc4ccc(C)cc4c3=O)C(=O)N2CCCN2CCOCC2)cc1 (stereo not given) 1.68
COc1ccc(CCn2nnnc2C(c2ccccc2)N2CCN(C)CC2)cc1OC (stereo not given) 0.116
Fc1cc(F)c2nc(N3CCOCC3)sc2c1 0.966
NC(=O)c1ccsc1NC(=O)c1ccco1 0.317
CN(CCc1ccccn1)S(=O)(=O)c1ccc2c3c(cccc13)C(=O)N2 0.281
COc1ccc(CCNC(=O)c2cc(-c3ccc4c(c3)OCO4)on2)cc1OC 0.448
Cc1ccc(C)c(NC(=O)CSc2nnc(Cc3cccn3C)n2-c2ccc(F)cc2)c1 -0.0122
COc1cc2cc(CN(CCN3CCCC3)C(=O)Nc3ccccc3Cl)c(=O)[nH]c2cc1OC -0.557
CCOC(=O)c1cnc2sccn2c1=O -0.341
CC(=O)Nc1ccc(S(=O)(=O)N2CCCC2C(=O)O)cc1 (stereo not given) -0.232
COc1ccc(-c2noc(-c3cccc(OC)c3OC)n2)cc1OC -0.715
CC1CCCN(C(=O)c2ccc3c(c2)C(=O)N(CCC2=CCCCC2)C3=O)C1 (stereo not given) -0.192
COc1ccc(-c2noc(COc3ccc(Cl)c(C)c3)n2)cc1 -0.505
COc1ccc(CCNC(=O)C2CCCN(Cc3nc(-c4cccc(Cl)c4)oc3C)C2)cc1OC (stereo not given) 0.204
CCOC(=O)c1sc(NC(=O)C(CC)Sc2nccn2C)nc1C (stereo not given) 0.947
CCC(=O)c1cc2c(cc1NC(=O)c1cccs1)OCCO2 1.41
COc1ccc(OC)c(N=Cc2c(O)[nH]c3ccccc23)c1 1.65
CCOC(=O)N1CCC(NC(=O)CCc2cn(C)c3ccccc23)CC1 2.11
COC(=O)c1sc(NC(=O)c2csc3c2CCCC3)nc1C 0.102
O=C(COc1ccc2c3c(c(=O)oc2c1)CCC3)NC1CCCCC1 -1.02
COc1ccc(CCNC(=O)CSc2nnc(-c3cccc(F)c3)o2)cc1OC 0.506
COCCNc1nc(-n2nc(C)cc2C)nc2sc3c(c12)CCCC3 0.116
Cc1occc1C(=O)Nc1nnc(C2CCCCC2)s1 0.299
c1csc(-c2cn3c(n2)SCC3)c1 -0.433
Cc1cccc(-n2nc3c(c2NC(=O)c2ccc(Br)o2)CSC3)c1C 0.109
COc1ccccc1CNC(=O)C1CCCN(S(=O)(=O)c2cccc3cccnc23)C1 (stereo not given) -0.155
CCOc1cccc(=O)c2c(C)n(CC3CCCO3)c(C)c12 (stereo not given) 0.961
Cc1cccc(NC(=O)COc2ccc(Br)cc2C)n1 0.787
Cc1cc2c(cc1C)NC(c1ccccn1)C1=C(CC(C)(C)CC1=O)N2 (stereo not given) -0.653
CCCN(CCC)C(=O)C1c2ccccc2Oc2ccccc21 0.123
Cc1nnc2sc(-c3ccco3)nn12 0.854
N#Cc1nc(-c2ccc(OCc3ccccc3)cc2)oc1NCCCN1CCOCC1 -0.727
O=C(CN1CCOCC1)Nc1cc(Cl)ccc1Cl -0.306
CCCOC(=O)CC1C(=O)NCCN1Cc1ccc(F)cc1 (stereo not given) -0.0757
CCOC(=O)N1CCN(C(=O)c2cnc3n(c2=O)CCS3)CC1 0.461
Cn1c2ccccc2c2c(C(=O)N3CCN(c4ccc(F)cc4)CC3)cn(C3CCCC3)c(=O)c21 0.395
COCCNC(=O)C(c1ccc(C)o1)N(Cc1ccccc1)C(=O)Cn1nnc2ccccc21 (stereo not given) 0.0616
COc1ccc(CCNC(=O)c2ccco2)cc1 1.58
CCC1C(C#N)=C(SC)NC2=C1C(=O)CC(C)(C)C2 (stereo not given) -0.282
N#Cc1nc(Cc2cccc3ccccc23)oc1NCc1ccc2c(c1)OCO2 -0.388
O=C(c1ccco1)N1CCN(c2cccc(Cl)c2)CC1 -0.482
CCN(c1ccccc1)S(=O)(=O)c1ccc(N)cc1 0.0758
CCCC(=O)N(CCc1ccccc1)Cc1nc2ccccc2c(=O)[nH]1 0.0641
CCCN1C(=O)C(NC(C)=O)c2cc(OC)ccc21 (stereo not given) 0.478
CCc1nnc(NC(=O)C2CCCN2S(=O)(=O)c2ccccc2)s1 (stereo not given) -0.0231
CS(=O)(=O)N1CCN(C(=O)Cc2ccccc2)CC1 -1.05
CN(C)CCNC(CC(=O)Nc1ccc(Cl)c(Cl)c1)C(=O)O (stereo not given) 0.834
COc1ccc(NC(=O)CN2CCN(S(=O)(=O)c3ccc(F)cc3)CC2)cc1Cl 0.0874
COc1ccc(OC)c(Nc2nc(-c3ccc(O)c(O)c3)cs2)c1 -0.798
O=S(=O)(NCCNS(=O)(=O)c1ccccc1)c1ccccc1 0.231
Cc1nc(Nc2ccc3c(c2)OCCO3)c2nnn(Cc3ccccc3Cl)c2n1 -2.58
Nc1ccc(-c2nnc(-c3ccc(-c4ccccc4)cc3)o2)cc1 -0.481
C=C(C)Cn1c(N2CCN(CC)CC2)nc2c1c(=O)[nH]c(=O)n2C 0.264
COc1ccc(C(=O)Cn2nnc(-c3ccc(N4CCOCC4)cc3)n2)cc1OC 0.758
CCN1CCN(C(=O)c2ccccc2N(C)S(=O)(=O)c2ccc(C)cc2)CC1 0.228
COc1ccc(NC(=O)CN(C)S(=O)(=O)c2ccccc2)cc1OC -0.205
O=C(CSc1nc(-c2ccco2)cc(C(F)(F)F)n1)N1CCc2ccccc2C1 0.312
CCCc1[nH]nc2c1C(c1ccc(OC)c(Cn3nc(C)c(Br)c3C)c1)C(C#N)=C(N)O2 (stereo not given) 0.961
CNC(=O)CN1C(=O)c2ccccc2S1(=O)=O 0.686
CCOC(=O)NC(C(F)(F)F)(C(F)(F)F)P(=O)(c1ccccc1)c1ccccc1 -0.00139
C/C(O)=C\c1nc(=O)c2c(C)cc(C)nc2n1-c1ccccc1 0.549
CCOc1ccccc1/C=c1\sc2nc(-c3ccco3)nn2c1=O -0.399
CN(C)c1cc(N)c2ccccc2n1 (tested in a mixture with another compound) -2.66
O=P(c1cccs1)(c1cccs1)c1cccs1 -0.658
COc1ccccc1Oc1ccc(S(=O)(=O)Nc2cccnc2)cc1 -1.35
Oc1ccc(Cl)cc1/C=N/c1nc2ccccc2[nH]1 1.49
CC(=O)Nc1cccc(NC(=O)c2c(-c3ccccc3)noc2C)c1 0.894
COc1cccc(NC(=O)C2CCCN2C(=O)OCc2ccccc2)c1 (stereo not given) 0.12
CCOc1cc(NC(=O)c2ccco2)c(OCC)cc1NC(=O)COc1ccccc1 -0.0288
CC1Cc2ccccc2N1C(=O)Cn1cnc2ccccc2c1=O (stereo not given) -0.115
COc1ccc(C2=CC(c3cccc(OC)c3)n3nnnc3N2)cc1 (stereo not given) 1.89
O=C(CN1CCOCC1)Nc1c(-c2ccccc2)c2cc(Br)ccc2[nH]c1=O 2.41
COc1cccc2c(=O)n(CC(=O)N3CCCCCC3)ccc12 0.116
COc1ccc(S(=O)(=O)N2CCOCC2)cc1C(=O)Nc1nc2ccccc2s1 -0.687
COc1ccc(NC(=O)C2CCCN(S(=O)(=O)c3cccc4cccnc34)C2)cc1 (stereo not given) -1.11
COC(=O)c1cc(OC)c(OC)cc1NC(=O)C1CCCO1 (stereo not given) 3.46
COc1ccc(S(=O)(=O)N2CCN(c3ncnc4c(-c5ccccc5)nsc34)CC2)cc1 -0.0486
Cc1noc(C)c1S(=O)(=O)N(CC(=O)NCc1ccc(Cl)cc1)c1ccc2c(c1)OCO2 0.0431
CCOc1cccc(C(=O)Nc2cccnc2)c1 0.108
COc1ccc(N2CCN(C(c3cc4ccc(C)cc4[nH]c3=O)c3nnnn3C3CCCC3)CC2)cc1 (stereo not given) 0.0349
Cc1ccc(S(=O)(=O)N(C)CC(=O)N2CCc3ccccc32)cc1 1.86
